Compounds without any hit were thinned out: in the full panel of roughly 83,000, 20% have a hit.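 For each line, cells grew in 96-well plates with the test compound present at a single concentration for 48 hours.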 The source made the active and inactive calls. How the source made its calls: active means growth percent below 10; inactive means the rest.
What was measured:
Assay in all cases: NCI-60 one-dose screen, 48 h (100 = growth as untreated, 0 = no growth, -100 = all killed)
SR leukemia = settings: 10 µM unless noted
RPMI-8226 leukemia = settings: 10 µM unless noted
OVCAR-8 ovarian = settings: 10 µM unless noted
OVCAR-5 ovarian = settings: 10 µM unless noted
OVCAR-4 ovarian = settings: 10 µM unless noted
SK-OV-3 ovarian = settings: 10 µM unless noted
IGROV1 ovarian = settings: 10 µM unless noted
OVCAR-3 ovarian = settings: 10 µM unless noted
HS 578T breast = settings: 10 µM
NCI/ADR-RES ovarian = settings: 10 µM unless noted
T-47D breast = settings: 10 µM unless noted
MDA-MB-435 melanoma = settings: 10 µM unless noted
SW-620 colon = settings: 10 µM unless noted
MCF7 breast = settings: 10 µM unless noted
HCT-116 colon = settings: 10 µM unless noted
HCC-2998 colon = settings: 10 µM
KM12 colon = settings: 10 µM unless noted
BT-549 breast = settings: 10 µM unless noted

Measured: growth

Oc1ccc(C(c2ccc(O)cc2)C(Cl)(Cl)Cl)cc1
inactive: SR leukemia 87.8% | RPMI-8226 leukemia 83.4% | OVCAR-8 ovarian 103% | OVCAR-5 ovarian 88.5% | OVCAR-4 ovarian 94.2% | SK-OV-3 ovarian 118% | IGROV1 ovarian 93% | OVCAR-3 ovarian 105% | HS 578T breast 88.3% | NCI/ADR-RES ovarian 94.9% | T-47D breast 94.3% | MDA-MB-435 melanoma 104% | SW-620 colon 114% | MCF7 breast 111% | HCT-116 colon 83.8% | HCC-2998 colon 122% | KM12 colon 104%

Cc1cc(C2(c3ccc(O)c(C)c3)OS(=O)(=O)c3ccccc32)ccc1O
inactive: SR leukemia 97.2% | RPMI-8226 leukemia 99.3% | OVCAR-8 ovarian 107% | OVCAR-5 ovarian 110% | OVCAR-4 ovarian 107% | SK-OV-3 ovarian 111% | IGROV1 ovarian 105% | OVCAR-3 ovarian 119% | HS 578T breast 101% | NCI/ADR-RES ovarian 109% | T-47D breast 110% | MDA-MB-435 melanoma 113% | SW-620 colon 108% | MCF7 breast 101% | HCT-116 colon 104% | HCC-2998 colon 114% | KM12 colon 110%

Nc1c(C(=O)c2ccccc2)sc2nc(-c3cccs3)ccc12
inactive: SR leukemia 30.5% | RPMI-8226 leukemia 21.4% | OVCAR-8 ovarian 28.9% | OVCAR-5 ovarian 66.9% | OVCAR-4 ovarian 57.3% | SK-OV-3 ovarian 35.4% | IGROV1 ovarian 46.5% | HS 578T breast 34.3% | T-47D breast 41.8% | BT-549 breast 59.6% | SW-620 colon 28.4% | MCF7 breast 34.2% | HCT-116 colon 13.3% | HCC-2998 colon 32.3% | KM12 colon 28.3%
active: OVCAR-3 ovarian 9.4% | MDA-MB-435 melanoma -5.48%

COc1cc(NCCN(CC(C)C)CC(C)C)c2ncc(C)cc2c1
inactive: SR leukemia 76.3% | RPMI-8226 leukemia 62.6% | OVCAR-8 ovarian 68.7% | OVCAR-5 ovarian 111% | OVCAR-4 ovarian 34.6% | SK-OV-3 ovarian 88.8% | IGROV1 ovarian 76.5% | HS 578T breast 100% | T-47D breast 20.3% | BT-549 breast 88.7% | SW-620 colon 68.1% | HCT-116 colon 31.8% | HCC-2998 colon 85.6% | KM12 colon 68.6%
active: OVCAR-3 ovarian 1.71% | MDA-MB-435 melanoma -76.4% | MCF7 breast 2.66%

Nc1nc(N)c2nc(-c3cccc(O)c3)c(-c3cccc(O)c3)nc2n1
active: T-47D breast 2.15%
inactive: SR leukemia 82% | RPMI-8226 leukemia 83.5% | OVCAR-8 ovarian 77.2% | OVCAR-5 ovarian 78.1% | OVCAR-4 ovarian 93.8% | SK-OV-3 ovarian 52.8% | IGROV1 ovarian 42.1% | OVCAR-3 ovarian 57.4% | NCI/ADR-RES ovarian 89.5% | BT-549 breast 47.8% | MDA-MB-435 melanoma 97.4% | SW-620 colon 90.8% | MCF7 breast 70.1% | HCT-116 colon 77.9% | HCC-2998 colon 94.6% | KM12 colon 90.6%

CO[C@H]1C[C@@H]2CC[C@@H](C)[C@@](O)(O2)C(=O)C(=O)N2CCCC[C@H]2C(=O)O[C@H]([C@H](C)C[C@@H]2CC[C@@H](O)[C@H](OC)C2)CC(=O)[C@H](C)/C=C(\C)[C@@H](O)[C@@H](OC)C(=O)[C@H](C)C[C@H](C)\C=C/C=C/C=C/1C
active: T-47D breast -5.21% | MCF7 breast 7.85%
inactive: SR leukemia 11.5% | RPMI-8226 leukemia 23.8% | OVCAR-8 ovarian 38.7% | OVCAR-5 ovarian 56.6% | OVCAR-4 ovarian 22.9% | SK-OV-3 ovarian 34.3% | IGROV1 ovarian 13.8% | OVCAR-3 ovarian 47.6% | NCI/ADR-RES ovarian 49% | BT-549 breast 20.3% | MDA-MB-435 melanoma 36.9% | SW-620 colon 51.3% | HCT-116 colon 39.5% | HCC-2998 colon 58.6% | KM12 colon 42.8%

O=C(c1ccc(/C=C/c2n[nH]c3ccccc23)cc1)N1CCNCC1
inactive: RPMI-8226 leukemia 48.9% | OVCAR-8 ovarian 58.8% | OVCAR-5 ovarian 14.4% | OVCAR-4 ovarian 54.8% | SK-OV-3 ovarian 48.5% | IGROV1 ovarian 33.5% | OVCAR-3 ovarian 66.8% | NCI/ADR-RES ovarian 82.1% | T-47D breast 84.1% | BT-549 breast 22.6% | MDA-MB-435 melanoma 38.7% | SW-620 colon 11.7% | MCF7 breast 24% | HCT-116 colon 17.7% | HCC-2998 colon 66.3%
active: SR leukemia 5.24%

Cn1nccc1Nc1nccc(-c2ccn([C@H](CO)c3ccc(Cl)c(F)c3)c(=O)c2)n1
inactive: SR leukemia 112% | RPMI-8226 leukemia 113% | OVCAR-8 ovarian 104% | OVCAR-5 ovarian 46.9% | OVCAR-4 ovarian 98.8% | SK-OV-3 ovarian 119% | IGROV1 ovarian 82% | OVCAR-3 ovarian 115% | NCI/ADR-RES ovarian 89.7% | T-47D breast 104% | BT-549 breast 93.6% | MDA-MB-435 melanoma 55.4% | SW-620 colon 62.7% | MCF7 breast 93.1% | HCT-116 colon 52.5% | HCC-2998 colon 36.9% | KM12 colon 82.8%

C[C@@H](Nc1cc(F)cc(F)c1)c1cc(C(=O)N(C)C)cc2c(=O)cc(N3CCOCC3)oc12
inactive: SR leukemia 53.5% | RPMI-8226 leukemia 84.4% | OVCAR-8 ovarian 57.9% | OVCAR-5 ovarian 54.5% | OVCAR-4 ovarian 88.2% | OVCAR-3 ovarian 40% | NCI/ADR-RES ovarian 85.4% | BT-549 breast 34.2% | MDA-MB-435 melanoma 64.8% | SW-620 colon 60.5% | MCF7 breast 25.2% | HCT-116 colon 55.8% | HCC-2998 colon 55.3% | KM12 colon 66.5%
active: SK-OV-3 ovarian 3.43% | IGROV1 ovarian -13.3% | T-47D breast -12.4%

CN1CCN(c2ccc(C(=O)Nc3n[nH]c4ccc(Cc5cc(F)cc(F)c5)cc34)c(NC3CCOCC3)c2)CC1
inactive: OVCAR-8 ovarian 22.6% | SK-OV-3 ovarian 20.1% | OVCAR-3 ovarian 32.8% | NCI/ADR-RES ovarian 10.8% | BT-549 breast 10.6%
active: SR leukemia -28.6% | RPMI-8226 leukemia -29.6% | OVCAR-5 ovarian 1.41% | OVCAR-4 ovarian -6.27% | IGROV1 ovarian -46.1% | T-47D breast -65.6% | MDA-MB-435 melanoma -86.5% | SW-620 colon -79.2% | MCF7 breast -72% | HCT-116 colon -95.5% | HCC-2998 colon -81.3% | KM12 colon -72.5%

CN1CC[C@@H](c2c(O)cc(O)c3c(=O)cc(-c4ccccc4Cl)oc23)[C@@H]1CO
inactive: OVCAR-3 ovarian 14%
active: SR leukemia 1.89% | RPMI-8226 leukemia 3.13% | OVCAR-8 ovarian 6.68% | OVCAR-5 ovarian 7.25% | OVCAR-4 ovarian -2.68% | SK-OV-3 ovarian 5.82% | IGROV1 ovarian 6.42% | NCI/ADR-RES ovarian -3.1% | T-47D breast -8.71% | BT-549 breast -4.92% | MDA-MB-435 melanoma -67.9% | SW-620 colon 4.02% | MCF7 breast 4.7% | HCT-116 colon 3.53% | HCC-2998 colon -25.8% | KM12 colon 3.84%

C[C@@H](NC(=O)c1ncnc(N)c1Cl)c1ncc(C(=O)Nc2cc(C(F)(F)F)c(Cl)cn2)s1
inactive: SR leukemia 57.5% | RPMI-8226 leukemia 71.9% | OVCAR-8 ovarian 64.5% | OVCAR-5 ovarian 31.3% | OVCAR-4 ovarian 98.5% | SK-OV-3 ovarian 93.6% | IGROV1 ovarian 63.5% | OVCAR-3 ovarian 95% | NCI/ADR-RES ovarian 79.8% | T-47D breast 92.2% | BT-549 breast 110% | MDA-MB-435 melanoma 39.3% | SW-620 colon 56.9% | MCF7 breast 96.2% | HCT-116 colon 25.3% | HCC-2998 colon 69.4% | KM12 colon 75.1%

CN(c1ncccc1CNc1nc(Nc2ccc3c(c2)CC(=O)N3)ncc1C(F)(F)F)S(C)(=O)=O
inactive: OVCAR-3 ovarian 15.1% | NCI/ADR-RES ovarian 56.2%
active: SR leukemia -6.03% | RPMI-8226 leukemia -7.65% | OVCAR-8 ovarian 4.96% | OVCAR-5 ovarian 7.36% | OVCAR-4 ovarian -7.63% | SK-OV-3 ovarian 5.63% | IGROV1 ovarian 7.61% | T-47D breast -2.8% | BT-549 breast -10.5% | MDA-MB-435 melanoma -9.58% | SW-620 colon 0.466% | MCF7 breast 2.39% | HCT-116 colon 1.07% | HCC-2998 colon -13.5% | KM12 colon 1.83%

CC1(O)CC(c2nc(-c3ccc4ccc(-c5ccccc5)nc4c3)c3c(N)nccn23)C1 (configuration not stated)
inactive: SR leukemia 33.9% | RPMI-8226 leukemia 31.8% | OVCAR-8 ovarian 39% | OVCAR-5 ovarian 41.3% | OVCAR-4 ovarian 33.1% | SK-OV-3 ovarian 13.5% | IGROV1 ovarian 40.1% | OVCAR-3 ovarian 56.6% | NCI/ADR-RES ovarian 41% | BT-549 breast 19.5% | MDA-MB-435 melanoma 36.3% | SW-620 colon 35.4% | MCF7 breast 14.5% | HCT-116 colon 35.3% | HCC-2998 colon 48.7%
active: T-47D breast 2.62%

CC(C)(C)c1cnc(CSc2cnc(NC(=O)C3CCNCC3)s2)o1
active: SR leukemia 0.401% | RPMI-8226 leukemia -8.04% | OVCAR-8 ovarian 5.71% | OVCAR-4 ovarian 9.94% | SK-OV-3 ovarian 6.31% | IGROV1 ovarian 9.86% | T-47D breast -7.81% | BT-549 breast 0.761% | MDA-MB-435 melanoma -58.7% | SW-620 colon 5.06% | MCF7 breast 3.72% | HCT-116 colon 2.22% | HCC-2998 colon 0.238% | KM12 colon 3.58%
inactive: OVCAR-5 ovarian 14.9% | OVCAR-3 ovarian 20.2% | NCI/ADR-RES ovarian 53%

C/C(=C(/c1ccc(Cl)cc1)c1ccc(OCCN2CCCCCC2)cc1)c1ccccc1
inactive: SR leukemia 18% | RPMI-8226 leukemia 70.2% | OVCAR-8 ovarian 89% | OVCAR-5 ovarian 69.6% | OVCAR-4 ovarian 73.5% | SK-OV-3 ovarian 113% | IGROV1 ovarian 74.1% | OVCAR-3 ovarian 89.6% | NCI/ADR-RES ovarian 90% | T-47D breast 71.1% | BT-549 breast 84.4% | MDA-MB-435 melanoma 92.6% | SW-620 colon 54% | MCF7 breast 76% | HCT-116 colon 50% | HCC-2998 colon 93.8% | KM12 colon 30.7%

CNS(=O)(=O)Nc1nccc(Cc2c(C)c3ccc(Oc4ncccn4)cc3oc2=O)c1F
active: HCC-2998 colon 1.07%
inactive: SR leukemia 58.3% | RPMI-8226 leukemia 55.3% | OVCAR-8 ovarian 63.2% | OVCAR-5 ovarian 20.4% | OVCAR-4 ovarian 55% | SK-OV-3 ovarian 53.3% | IGROV1 ovarian 28.7% | OVCAR-3 ovarian 76.2% | NCI/ADR-RES ovarian 70.6% | T-47D breast 60.1% | BT-549 breast 68.6% | MDA-MB-435 melanoma 37.1% | SW-620 colon 29% | MCF7 breast 79.2% | HCT-116 colon 19.2% | KM12 colon 26.1%

Source: PubChem BioAssay (NCI)
